Experimental findings from PubChem BioAssay are described below.

Values without a mark were called inactive. Calls of active or inactive are those of the source.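 Rule for the calls, unless noted: active = efflux inhibition above 0.42, the validation set average plus 4 SD; inconclusive = no clear call, values can overlap the other calls; inactive = the rest.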

One assay relates to anti-desmoglein-3 scFv antibody binding to human DSG3. Kind of assay: inhibitors of anti-DSG3 scFv binding to DSG3, pilot screen, biochemical, validation compound set, bead-based, flow cytometry (AID 588368;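 active = binding below the plate cutoff, the plate median minus 3 SD, with a reading above zero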;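 note: signal is the median channel fluorescence of bead-bound GFP antibody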). To be noted: Protein G beads, DSG3-Fc, scFv-GFP binding, at 10 µM, stronger effect = lower value. For orientation: In flow cytometry, cells or beads pass a laser one at a time.
Regarding `CCN(CC)C(=O)N1CCN(C)CC1`, the binding (% of control) is 103%.
Same read-out and setting: the value for `CC1(C)[C@@H](O)CC[C@]2(C)[C@H]3C(=O)C=C4[C@@H]5C[C@@](C)(C(=O)O)CC[C@]5(C)CC[C@@]4(C)[C@]3(C)CC[C@@H]12` was 97.6%; that for `O=C(Nc1ccc(Cl)cn1)Nc1ccccc1Cl` was 105%.
Still for that read-out and setting: the value for `COc1c(C=O)c(CCN(C)C(=O)c2ccc(F)cc2)cc2c1OCO2` was 109%; that for `COc1ccc(C2C3=C(CC(C)(C)CC3=O)N(C)C3=C2C(=O)CC(C)(C)C3)cc1` was 100%.
Still for that read-out and setting: the value for `CC(C)(Sc1cc(C(C)(C)C)c(O)c(C(C)(C)C)c1)Sc1cc(C(C)(C)C)c(O)c(C(C)(C)C)c1` was 102%; that for `CC(=O)NC(NC(=S)N1CCCCCC1)C(Cl)(Cl)Cl` (stereo not given) was 94.8%.
Regarding `Cc1ccc2c(CC(=O)O)coc2c1`, the binding (% of control) was 95.5%.
Still for that read-out and setting: for `COc1cccc(N2C(=O)CC(c3c[nH]c4ccccc34)C2=O)c1` (stereo not given) the value was 105%; for `CC1(CC(=O)Nc2ccccc2)NC(=S)N(c2ccccc2)N1` (stereo not given), 99.1%.
On the same count and under the same terms, for `O=c1nc2n(c3c1oc1ccccc13)Cc1ccccc1-2` the value was 99.6%; for `COC(=O)c1ccc(NC(=O)C23CCC(C)(C(=O)O2)C3(C)C)cc1` (stereo not given), 110%; for `c1cnc(N2CCN(Cc3ccc4c(c3)OCO4)CC2)nc1`, 105%.
Turning to `CCOC(=O)C1=C(N)Oc2c(c(=O)[nH]c3ccccc23)C1c1ccccc1` (stereo not given), the binding (% of control) was 104%.
Same read-out and setting: for `CCOc1ccc2[nH]c3c(=O)n(CCc4ccc(OC)cc4)cnc3c2c1` the value was 102%.
In the case of `CC(=O)OC(C)C[N+](C)(C)C` (stereo not given), the binding (% of control) was 107%.
On the same count and under the same terms, the value for `CNc1c2c(nn1C)CCCC2` was 101%; that for `O=C(CN1C(=O)/C(=C/c2cccc(Br)c2)SC1=S)Nc1cccnc1` was 99%; that for `N/C(Cc1ccc(Cl)cc1Cl)=N\OC(=O)c1ccc(Br)o1` was 105%.
Still for that read-out and setting: the value for `O=C(c1ccco1)N1CCCN(Cc2nc(-c3ccc4c(c3)OCO4)no2)CC1` was 94.7%; that for `Cc1ccc2c(c1)C(O)(C1COC(C)(C)CC1=O)C(=O)N2C` (stereo not given) was 102%; that for `CC(C)(C)C(=O)N1CCCC1C(=O)O` (stereo not given) was 103%.
Regarding `COc1ccc(C2NC(=O)c3ccccc3O2)c(OC)c1OC` (stereo not given), the binding (% of control) is 95.5%.
In the case of `CC(C(=O)O)c1cccc(C(=O)c2ccccc2)c1` (stereo not given), the binding (% of control) was 101%.
The same measure, in the same setting: for `C[N+]1(C2CCC3CCCC2C3O)CCCCC1` (stereo not given) the value was 99.3%; for `CCc1cc(=O)oc2cc3occ(-c4ccc(OC)c(F)c4)c3cc12`, 107%; for `COC(=O)[C@H]1[C@H]2C[C@@H]3c4[nH]c5cc(OC)ccc5c4CCN3C[C@H]2C[C@@H](OC(=O)c2ccc(N)cc2)[C@@H]1OC`, 104%.
Turning to `O=C(CN1CCN(Cc2ccccc2)CC1)N1CCCc2c1c(=O)oc1ccc(O)cc21`, the binding (% of control) was 109%.
Consider `CCOc1ccc2ccccc2c1C(=O)N[C@@H]1C(=O)N2[C@@H]1SC(C)(C)[C@@H]2C(=O)O`, for which the binding (% of control) is 95.5%.
The same measure, in the same setting: for `COc1ccccc1N1CCN(CC(O)COc2cccc3ccccc23)CC1` (stereo not given) the value was 107%.
As to `C[C@]12CC[C@@H]3c4ccc(O)cc4[C@@H](O)C[C@H]3[C@@H]1CC[C@@H]2O`, the binding (% of control) was 102%.
On the same count and under the same terms, the value for `O[C@H]1COC2C1OC[C@@H]2O` (stereo not given in full) was 104%; that for `O=C(NCCO)c1ccc(Cl)c(Cl)c1` was 104%; that for `O=C(Nc1ccc(C(=O)NC2CCCCC2)cc1)c1cccnc1` was 95.1%.
The same measure, in the same setting: for `CC(=O)Oc1ccc(C(c2ccc(OC(C)=O)cc2)c2ccccn2)cc1` the value was 106%; for `CC(CCc1ccccc1)NC(=O)/C=C/c1ccccc1` (stereo not given), 103%.
For the compound `Cc1ccc2nc(NC3=NC(CC(=O)O)C(=O)N3)nc(C)c2c1` (stereo not given), the binding (% of control) is 96.1%.
On the same count and under the same terms, for `O=C(NC(Nc1ccccn1)C(Cl)(Cl)Cl)c1ccccc1` (stereo not given) the value was 99.8%; for `NC(N)=N/N=C/c1cccc(Cl)c1Cl`, 102%.
Same read-out and setting: for `COc1ccccc1C(=O)Oc1ccc2c(c1)O/C(=C\c1ccncc1)C2=O` the value was 103%.

Tested on in a further assay: not listed separately
Briefly: inhibitors of fungal efflux pumps CDR1, CDR2, MDR1, pilot screen, validation compound set, multiplex, phenotypic (AID 588506).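 Note: Nile Red retained in cells so higher fluorescence means more efflux inhibition; 0 = negative control wells and 1 = enniatin B 25 µM full block.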 Conditions: S. cerevisiae pump-expressing triplex, Nile Red efflux flow cytometry; at 10 µM; stronger effect = higher value; the pumps come from Candida albicans.
Consider `CCN(CC)C(=O)N1CCN(C)CC1`, for which the efflux inhibition (fraction of control) is 0.72 (active).
On the same count and under the same terms, the value for `CC1(C)[C@@H](O)CC[C@]2(C)[C@H]3C(=O)C=C4[C@@H]5C[C@@](C)(C(=O)O)CC[C@]5(C)CC[C@@]4(C)[C@]3(C)CC[C@@H]12` was 0.11.
Still for that read-out and setting: the value for `O=C(Nc1ccc(Cl)cn1)Nc1ccccc1Cl` was -0.55.
On to `COc1c(C=O)c(CCN(C)C(=O)c2ccc(F)cc2)cc2c1OCO2`, for which the efflux inhibition (fraction of control) is -0.17.
On the same count and under the same terms, the value for `COc1ccc(C2C3=C(CC(C)(C)CC3=O)N(C)C3=C2C(=O)CC(C)(C)C3)cc1` was -0.09.
As for `CC(C)(Sc1cc(C(C)(C)C)c(O)c(C(C)(C)C)c1)Sc1cc(C(C)(C)C)c(O)c(C(C)(C)C)c1`, the efflux inhibition (fraction of control) is -0.03.
Same read-out and setting: for `CC(=O)NC(NC(=S)N1CCCCCC1)C(Cl)(Cl)Cl` (stereo not given) the value was 0.05; for `Cc1ccc2c(CC(=O)O)coc2c1`, 0.02.
Same read-out and setting: for `COc1cccc(N2C(=O)CC(c3c[nH]c4ccccc34)C2=O)c1` (stereo not given) the value was 0.
Still for that read-out and setting: for `CC1(CC(=O)Nc2ccccc2)NC(=S)N(c2ccccc2)N1` (stereo not given) the value was -0.13; for `O=c1nc2n(c3c1oc1ccccc13)Cc1ccccc1-2`, -0.3.
As for `COC(=O)c1ccc(NC(=O)C23CCC(C)(C(=O)O2)C3(C)C)cc1` (stereo not given), the efflux inhibition (fraction of control) is -0.04.
The same measure, in the same setting: for `c1cnc(N2CCN(Cc3ccc4c(c3)OCO4)CC2)nc1` the value was 0.235; for `CCOC(=O)C1=C(N)Oc2c(c(=O)[nH]c3ccccc23)C1c1ccccc1` (stereo not given), 0.01.
Same read-out and setting: for `CCOc1ccc2[nH]c3c(=O)n(CCc4ccc(OC)cc4)cnc3c2c1` the value was 0.12; for `CC(=O)OC(C)C[N+](C)(C)C` (stereo not given), 0; for `CNc1c2c(nn1C)CCCC2`, -0.19.
The same measure, in the same setting: for `O=C(CN1C(=O)/C(=C/c2cccc(Br)c2)SC1=S)Nc1cccnc1` the value was -0.41.
Take `N/C(Cc1ccc(Cl)cc1Cl)=N\OC(=O)c1ccc(Br)o1`: the efflux inhibition (fraction of control) is -0.39.
Same read-out and setting: the value for `O=C(c1ccco1)N1CCCN(Cc2nc(-c3ccc4c(c3)OCO4)no2)CC1` was 0.02.
For the compound `Cc1ccc2c(c1)C(O)(C1COC(C)(C)CC1=O)C(=O)N2C` (stereo not given), the efflux inhibition (fraction of control) is 0.05.
As to `CC(C)(C)C(=O)N1CCCC1C(=O)O` (stereo not given), the efflux inhibition (fraction of control) was -0.04.
Still for that read-out and setting: for `COc1ccc(C2NC(=O)c3ccccc3O2)c(OC)c1OC` (stereo not given) the value was 0.11; for `CC(C(=O)O)c1cccc(C(=O)c2ccccc2)c1` (stereo not given), 0.36.
For the compound `C[N+]1(C2CCC3CCCC2C3O)CCCCC1` (stereo not given), the efflux inhibition (fraction of control) was -0.1.
Still for that read-out and setting: the value for `CCc1cc(=O)oc2cc3occ(-c4ccc(OC)c(F)c4)c3cc12` was 0.63 (active); that for `COC(=O)[C@H]1[C@H]2C[C@@H]3c4[nH]c5cc(OC)ccc5c4CCN3C[C@H]2C[C@@H](OC(=O)c2ccc(N)cc2)[C@@H]1OC` was -0.17.
For `O=C(CN1CCN(Cc2ccccc2)CC1)N1CCCc2c1c(=O)oc1ccc(O)cc21`, the efflux inhibition (fraction of control) was -0.31.
Still for that read-out and setting: the value for `CCOc1ccc2ccccc2c1C(=O)N[C@@H]1C(=O)N2[C@@H]1SC(C)(C)[C@@H]2C(=O)O` was 0.14; that for `COc1ccccc1N1CCN(CC(O)COc2cccc3ccccc23)CC1` (stereo not given) was -0.09.
The same measure, in the same setting: the value for `C[C@]12CC[C@@H]3c4ccc(O)cc4[C@@H](O)C[C@H]3[C@@H]1CC[C@@H]2O` was -0.29; that for `O[C@H]1COC2C1OC[C@@H]2O` (stereo not given in full) was 0.
As for `O=C(NCCO)c1ccc(Cl)c(Cl)c1`, the efflux inhibition (fraction of control) is 0.78 (active).
Still for that read-out and setting: for `O=C(Nc1ccc(C(=O)NC2CCCCC2)cc1)c1cccnc1` the value was -0.17; for `CC(=O)Oc1ccc(C(c2ccc(OC(C)=O)cc2)c2ccccn2)cc1`, 0.08.
On the same count and under the same terms, for `CC(CCc1ccccc1)NC(=O)/C=C/c1ccccc1` (stereo not given) the value was -0.13; for `Cc1ccc2nc(NC3=NC(CC(=O)O)C(=O)N3)nc(C)c2c1` (stereo not given), 0.36; for `O=C(NC(Nc1ccccn1)C(Cl)(Cl)Cl)c1ccccc1` (stereo not given), 0.25.
In the case of `NC(N)=N/N=C/c1cccc(Cl)c1Cl`, the efflux inhibition (fraction of control) is -0.24.
On the same count and under the same terms, the value for `COc1ccccc1C(=O)Oc1ccc2c(c1)O/C(=C\c1ccncc1)C2=O` was 0.17.
